The source of these data is the OligoGym collection.
Note: reference of the scale not given here.

The first experiment has as its target SLC27A5. The experiment in a line: pooled miR-30 sensor sort-seq; sequence = guide strand. As to conditions: shRNA.
For the sequence TTGCAAGAAGTCCACCTGCGAC, the sensor-assay potency score (higher = more potent) was -1.49. Turning to TACAGGATCACTGTCACGCCAT, the sensor-assay potency score (higher = more potent) was -0.0663. Consider TTGACTAAGCCCATGTTGCCTT, for which the sensor-assay potency score (higher = more potent) is -0.405. For TAAACCACATCATCAGCTGTGG, the sensor-assay potency score (higher = more potent) is -0.167. In the case of TTGTCCAGTACAAACAGAGGGT, the sensor-assay potency score (higher = more potent) is -0.338.

For TTCATCAGTTTGAACGTGCTGG, the sensor-assay potency score (higher = more potent) turned out to be 0.535. For the sequence TATGTGTCCGGTCCTCTGGTTG, the sensor-assay potency score (higher = more potent) is -1.24. Consider TTGTAGTAAACGTCGCCCGATT, for which the sensor-assay potency score (higher = more potent) was -1.15. Consider TGTTGTAGTAAACGTCGCCCGA, for which the sensor-assay potency score (higher = more potent) was -0.779. Turning to TAGTCCATTGCCCATTGCCAGG, the sensor-assay potency score (higher = more potent) is -1.83. With TAGTTGACTAAGCCCATGTTGC, the sensor-assay potency score (higher = more potent) is -0.878. Still for that read-out and setting: to TATTCTGCCACTGCTACAGGGC belongs -0.565.

A further experiment has as its target SLC28A2. Described as above. As to conditions: shRNA.
Take TCTTCTTGAACAATCTGGCGTG: the sensor-assay potency score (higher = more potent) is -0.29. TTCCAGGACATTCCTCTCCTTC: the sensor-assay potency score (higher = more potent) was -1.16. Consider TTGAACAATCTGGCGTGTGTTT, for which the sensor-assay potency score (higher = more potent) was -0.953. On the same count and under the same terms, next, TTTGTTCTTGTATTGAGACAGT: -0.497.
